Compound activity (PubChem)
A selection: hits, their analogues and other compounds. The true share with any hit is near 1.4%.
Sa RN4220 lethal: S. aureus RN4220 growth inhibition; OD600, 16 h; inhibition, % (test concentration not listed); 0.33% of 330,000 active; in the data active means inhibition above about 85%;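 further: plate controls were untreated cells for no effect and reference antibiotic for full effect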
PfHsp40 rescue: restores yeast growth despite PfHsp40 toxicity; S. cerevisiae expressing PfHsp40, growth rescue, ATP luminescence; AID 504582; growth rescue, % at 12.5 µM; 0.68% of 340,000 active; in the data active means growth rescue above about 28%, passing the limit was not always enough;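 further: yeast W303a lacking pdr1 and pdr3 grown in galactose medium; growth measured after three days at 30 °C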
Y pestis TopoI: blocks Yersinia pestis topoisomerase I activity | Y. pestis Topo-I cleavage product accumulation, plate reader | activity, % at 10 µM | AID 504884 | 0.064% of 360,000 active; in the data active means activity above about 50%, passing the limit was not always enough
BJeLR lethal: kills HRASV12-expressing BJeLR cells | AID 1554 | inhibition, % (test concentration not listed) | 0.17% of 300,000 active | BJeLR (HRASV12) viability, CellTiter-Glo ATP luminescence, 48 h; in the data active means inhibition above about 50%
PrP UTR inh: inhibition of PrP 5' UTR reporter expression; 0.35% of 340,000 active; cell-based PrP 5' UTR mRNA reporter, plate reader; inhibition, % (test concentration not listed); in the data active means inhibition above about 52%; further: 0 = median of the neutral control wells
Sa ugtP lethal: kills S. aureus RN4220 lacking UgtP | S. aureus RN4220 ugtP deletion, OD600 growth, 16 h | growth inhibition, % (concentration not given with the values) | 0.54% of 330,000 active | AID 1259309; in the data active means growth inhibition above about 68%;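 further: plate controls were untreated wells for no effect and antibiotic for full effect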
Numbers without * were called inactive.

Results for COc1ccc(-n2sc3ccccc3c2=O)cc1 ?
Y pestis TopoI: -5

What do the screens show for `Nc1nc(N)c2cc(Sc3ccc4ccccc4c3)ccc2n1`?
Sa RN4220 lethal: 100*; Y pestis TopoI: -13; BJeLR lethal: 60*; Sa ugtP lethal: 99*

What do the screens show for `CC(C)c1ccc(OCC(=O)Nc2cccc3c2CCCC3)cc1`?
Sa RN4220 lethal: 15; PfHsp40 rescue: -1; Y pestis TopoI: 22; BJeLR lethal: -3; PrP UTR inh: -8; Sa ugtP lethal: 96*

What do the screens show for `O=C1C(Cc2ccccc2)NCCCCC(c2ccc(Cl)cc2)N1Cc1ccc(Cl)cc1` (stereo not drawn)?
Sa RN4220 lethal: 1; Sa ugtP lethal: 12

Results for COc1ccc(OC)c2sc(N(CCCN(C)C)C(=O)c3ccc(S(=O)(=O)N4CCc5ccccc5C4)cc3)nc12 ?
BJeLR lethal: 89*

What do the screens show for `CCCCCc1ccc(OCCOCCn2c[n+](C)c3ccccc32)c(CCCCC)c1`?
Sa RN4220 lethal: 100*; PfHsp40 rescue: 55*; Y pestis TopoI: 0; BJeLR lethal: 1; PrP UTR inh: -25; Sa ugtP lethal: 101*

Results for C=CCn1c(=O)c(C(=O)NCCc2ccccc2)c(O)c2ccccc21 ?
Sa RN4220 lethal: 8; PfHsp40 rescue: 94*; Y pestis TopoI: 5; BJeLR lethal: 0; PrP UTR inh: 6; Sa ugtP lethal: 28

What do the screens show for `CON=CCC(=O)c1ccc(-c2ccccc2)cc1`?
Sa RN4220 lethal: 32; Sa ugtP lethal: 101*

How did CC(C)CCNC(=O)NC(=O)CSc1ccc(S(=O)(=O)N2CCOCC2)cn1 do in these assays?
Sa RN4220 lethal: 6; PfHsp40 rescue: 0; Y pestis TopoI: 11; PrP UTR inh: -5; Sa ugtP lethal: 11

How did CCC1=C(OC(=O)N(CC)CC)N2C(=O)OC(=NCc3ccccc3)[C@]2(C)C2C1=CCC1C(=O)NC(=O)C12 (stereo partly drawn) do in these assays?
Sa RN4220 lethal: 4; Sa ugtP lethal: 4

What do the screens show for `C#CCOCCOCCOCCNc1nc(N2CCOCC2)nc(N2CCN(C(=O)CCCCCCCCCCNC(=O)C(C(C)CC)n3cc(CCCCCN)nn3)CC2)n1` (stereo not drawn)?
Sa RN4220 lethal: 2; Sa ugtP lethal: -23

How did COC(=O)CC1c2cc(F)ccc2S(=O)(=O)N1c1ccccc1 (stereo not drawn) do in these assays?
Sa RN4220 lethal: 4; Sa ugtP lethal: -7

Results for FC(F)(F)c1cccc(NC(=S)Nc2ccc(Cl)cc2Cl)c1 ?
Sa RN4220 lethal: 98*; PfHsp40 rescue: -2; Y pestis TopoI: -4; BJeLR lethal: 3; PrP UTR inh: 1; Sa ugtP lethal: 84*

How did CC(C(N)C(=O)NC(C(=O)O)C1OC(n2ccc(=O)[nH]c2=O)C(O)C1O)C(O)c1ccc(O)cn1 (stereo not drawn) do in these assays?
Sa RN4220 lethal: 5; Sa ugtP lethal: -3

What do the screens show for `CCN1/C(=C/c2ccc3cc(C)ccc3[n+]2C)Sc2ccc3sccc3c21`?
Sa RN4220 lethal: 99*; PfHsp40 rescue: 153*; Y pestis TopoI: -6; PrP UTR inh: -10; Sa ugtP lethal: 100*

Results for CCCC(=O)Nc1nc2ccc(OCC)cc2s1 ?
Sa RN4220 lethal: 2; PfHsp40 rescue: 1; Y pestis TopoI: -6; BJeLR lethal: -9; PrP UTR inh: -67; Sa ugtP lethal: 2

How did Cc1ccccc1NC(C)C(=O)NN=Cc1ccccc1OCc1cccc(Br)c1 (stereo not drawn) do in these assays?
Sa RN4220 lethal: 0; Sa ugtP lethal: -8

Results for CC(=O)N1CCN(c2ccc(NC(=O)C=Cc3ccccc3)cc2)CC1 ?
Sa RN4220 lethal: 6; Sa ugtP lethal: 8

What do the screens show for `COc1cc(C(=O)OC(C)C(=O)NC(=O)NC2CCCCC2)ccc1OC(F)F` (stereo not drawn)?
Sa RN4220 lethal: 52; PfHsp40 rescue: 1; Y pestis TopoI: 12; PrP UTR inh: -15; Sa ugtP lethal: 91*

How did NC1=NCC(c2ccccc2)N1CCCCC1CCCCC1 (stereo not drawn) do in these assays?
Sa RN4220 lethal: -16; Sa ugtP lethal: -11

What do the screens show for `O=S(=O)(c1cccc(C(F)(F)F)c1)N1CCC(CO)(CCCc2ccccc2)CC1`?
Sa RN4220 lethal: 8; PfHsp40 rescue: 55*; Y pestis TopoI: 31; BJeLR lethal: -7; PrP UTR inh: -29; Sa ugtP lethal: -20

Results for C=CCCC(Cc1ccc(F)cc1)C(=O)OCC(NC(=O)C(CC=C)CC(=O)NCCO)c1ccccc1 (stereo not drawn) ?
Sa RN4220 lethal: 5; Sa ugtP lethal: 6

Results for O=C(NC1CCSc2ccccc21)c1cc([N+](=O)[O-])ccc1N1CCOCC1 (stereo not drawn) ?
Sa RN4220 lethal: 2; PfHsp40 rescue: 36*; Y pestis TopoI: 9; BJeLR lethal: -6; PrP UTR inh: -3; Sa ugtP lethal: 3

What do the screens show for `COc1ccccc1C(=O)NNC(=S)NC(=O)c1ccco1`?
Sa RN4220 lethal: 66; PfHsp40 rescue: 71*; Y pestis TopoI: 0; BJeLR lethal: 20; PrP UTR inh: -18; Sa ugtP lethal: 33

How did CC(C)CC(NC(=O)c1nc[nH]c1C(=O)N1CCC(C)CC1)C(=O)OCc1ccccc1 (stereo not drawn) do in these assays?
Sa RN4220 lethal: 6; Sa ugtP lethal: -9

What do the screens show for `CN=c1scc(-c2cccs2)n1/N=C/c1ccc(O)c(O)c1O`?
PfHsp40 rescue: -2; Y pestis TopoI: -26; BJeLR lethal: -3; PrP UTR inh: -35

Results for Cn1nc(-c2ccc(Cl)cc2)nc2c(=O)n(C)c(=O)nc1-2 ?
Sa RN4220 lethal: 100*; BJeLR lethal: 19; PrP UTR inh: -27; Sa ugtP lethal: 100*

Results for CCN1C(c2ccccc2)C(C)C(=O)C(C)C1c1ccccc1 (stereo not drawn) ?
Sa RN4220 lethal: -13; PfHsp40 rescue: -1; Y pestis TopoI: 2; BJeLR lethal: -1; PrP UTR inh: 15; Sa ugtP lethal: 91*

How did O=C1C2C(c3ccc(F)cc3)N3C(=O)N(c4ccccc4)C(=O)[C@@]3(Cc3ccccc3)C2C(=O)N1C1CCCCC1 (stereo partly drawn) do in these assays?
Sa RN4220 lethal: 3; Sa ugtP lethal: 5

What do the screens show for `O=C(CN1C(=O)CC(c2ccccc2)=Nc2ccccc21)NCc1ccccc1`?
Sa RN4220 lethal: 8; PfHsp40 rescue: 119*; Y pestis TopoI: 8; BJeLR lethal: -1; PrP UTR inh: -17; Sa ugtP lethal: 5

How did Clc1ccc(CSc2nnc(-c3ccc4c(c3)OCO4)o2)cc1 do in these assays?
Sa RN4220 lethal: 1; PfHsp40 rescue: 2; Y pestis TopoI: 25; BJeLR lethal: 8; PrP UTR inh: -14; Sa ugtP lethal: 7
